Screening results deposited in PubChem by National Center for Advancing Translational Sciences (NCATS).
Only some compounds are listed: those with a hit (about 2.8% of all), similar ones and a draw of the others.
DRD3 antagonist: D3 dopamine receptor (human) antagonism; D3R cells, DiscoveRx beta-arrestin luminescence, antagonist mode; hits give low values; max response, negative = inhibition, %; actives 2.5% (n = 360,000); AID 652054; in the data active = max response below about -50%; also: % is scaled to controls: 0 for no effect and ±100 for the full control effect
Target sequence (P35462 whole entry, looked up): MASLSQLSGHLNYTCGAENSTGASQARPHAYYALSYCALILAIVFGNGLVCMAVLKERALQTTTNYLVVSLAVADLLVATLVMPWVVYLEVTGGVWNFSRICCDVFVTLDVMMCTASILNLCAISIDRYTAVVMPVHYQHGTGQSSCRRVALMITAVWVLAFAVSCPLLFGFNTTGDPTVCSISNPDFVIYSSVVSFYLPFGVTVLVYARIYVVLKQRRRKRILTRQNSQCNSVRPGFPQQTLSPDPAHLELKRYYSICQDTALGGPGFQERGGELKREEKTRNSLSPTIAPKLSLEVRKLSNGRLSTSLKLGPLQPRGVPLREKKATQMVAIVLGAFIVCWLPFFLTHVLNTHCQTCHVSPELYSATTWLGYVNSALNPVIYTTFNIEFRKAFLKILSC
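Cells plated overnight at 1500 cells/well, then exposed to library compounds with dopamine controls for 90 minutes at 37 degrees C. DiscoveRx reagent added for 30–60 minutes at room temperature; luminescence read, quantitative HTS format.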
LDHA block: inhibitors of human lactate dehydrogenase A. P00338. purified LDHA, NADH/diaphorase-resazurin fluorescence; hits give low values. activity change, % (values are at about 110 or 230 µM). actives 0.15% (n = 480,000). AID 1347041; in the data active = activity change below about -30%;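 also: plate controls were DMSO wells for no effect and wells without enzyme for full effect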
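Resorufin fluorescence (ex540/em590), read at 0 and 20 min after diaphorase/resazurin addition, reports the NADH left after a 5 min room-temperature reaction of 2 nM human LDH5 with 0.06 mM NADH and 0.2 mM pyruvate.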
Akt phos inh: inhibitors of Akt phosphorylation; AID 651550; activity change, % for hits at 50 µM; Neuro2A IGF-stimulated pAkt S473 HTRF, 20 min; hits give low values; actives 0.32% (n = 360,000); in the data active = activity change below about -80%; also: % is scaled to controls: 0 for no effect and ±100 for the full control effect
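Single-point screen (50 µM final compound) in Neuro2A cells stimulated 20 min with 6 nM IGF at 37 deg C. After lysis, Ser473-phosphorylated Akt read by HTRF (ex 330 nm, em 615/665 nm) as the 665/615 ratio.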
D3 ag: agonists of human D3 dopamine receptor; actives 0.58% (n = 410,000); D3R DiscoveRx beta-arrestin cells, luminescence, 90 min; P35462; max activation, %; in the data active = max activation above about 30%; also: 0% is about no effect
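Agonist-mode cell screen: cells plated at 1500/well and incubated overnight at 37 °C, then exposed to library compounds for 90 min at 37 °C. Detection reagent was added for 30–60 min at room temperature, and luminescence was read.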
RGS4 inh: blocks human RGS4-accelerated GTP hydrolysis; P49798; AID 504845; Transcreener GDP fluorescence polarization, RGS4-accelerated GTP hydrolysis; Potency, µM (top dose mostly 114 µM), without a hit: at the top dose activity change, negative = inhibition, actives largely listed as inhibitors; actives 0.039% (n = 390,000); active = well fitted inhibition curve with a large enough effect; also: potency is read from the fitted curve at half-maximal effect; % is scaled to controls: 0 for no effect and ±100 for the full control effect; nearly all actives have a fitted effect of over 75% in size
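MLSMR compounds (23 nl, pin-transferred) preincubated 10 min at room temperature with a 500nM (2x) first reagent, then RGS4 at 900nM (2x) plus Transcreener GDP mix added; fluorescence polarization (620/688 nm) read before and after 90 min at 30 °C.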
PI4K2A block: blocks human PI4K2A kinase activity. purified PI4K2A, ADP-Glo luminescence, 1 h; hits give low values. actives 0.13% (n = 420,000). AID 1346378. activity change, negative = inhibition, % at 76.9 µM; in the data active = activity change below about -50%;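 also: -100% = wells without enzyme as full effect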
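ADP-Glo luminescence measured ADP generated by PI4K2A enzyme (4 ug/mL before mixing) with 1.2 mM PI substrate (pre-mix) and 300 microM ATP (pre-mix). Tris pH7.5 buffer with MgCl2, Triton X-100; 1 h reaction at ambient temperature.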
An asterisk follows results filed as active; i = inactive; ? = inconclusive; nt = not tested or not shown; ! = not confirmed by another sample; [ ] = remark or other dose.

SMILES	DRD3 antagonist	LDHA block	Akt phos inh	D3 ag	RGS4 inh	PI4K2A block
CC(C)c1cc(NCc2cccnc2)n2ncc(-c3ccccc3)c2n1	nt	-17.9	nt	nt	nt	nt
CCOc1cccc(OCCNC2CCCC2)c1	?	-12.5	i	-14.7	27.2%	-0.3
CN1CCC(=C2c3ccccc3Sc3ccccc32)CC1	-108.0*	-7.0	i	-96.7	-1.1%	-2.4
O=C(NCCCNC1CCCCC1)c1ccc(/C=N/O)nc1	-60.3*	2.4	i	-24.1	16.6%	-2.0
COc1ccc(-c2c(C)c3ccc(OC(=O)N4CCOCC4)cc3oc2=O)cc1	nt	0.8	nt	nt	nt	nt
COc1ccccc1CNCCS(=O)(=O)NCc1ccccc1OC	?	2.3	i	-16.1	-4.3%	-1.0
Cc1cccc2cc(C#N)c(N3CCN(C)CC3)nc12	-71.8*	5.0	i	-8.0	28.9%	8.4
Cc1c(O)c(CN2CCCC2)cc2c3c(c(=O)oc12)CCC3	-9.2	-3.9	i	-13.0	15.8%	6.9
Cc1ccc(C)c(C(NC(=O)c2ccccc2)c2cccnc2)c1 (configuration not stated)	nt	-3.3	nt	nt	nt	nt
CC(C)(C)[C@H]1C=C(C(=O)N2CCOCC2)O[C@@H](OCc2ccc(CO)cc2)C1	-51.8*	-8.6	i	-34.6	11.1%	-0.7
O=C(COc1ccc(Cl)cc1)N/N=C/CCc1ccccc1	-60.0*	-9.1	i	-4.0	1.4%	7.7
COc1ccc(-c2nnc(SCC(=O)NCCc3ccccc3)o2)cc1	-13.3	-0.9	-123.9%*	0.7	9.8%	-1.1
O=C(Nc1ccc(N2CCN(C(=O)c3ccccc3)CC2)cc1)c1ccc(Br)o1	22.6	-0.1	i	-1.7	-4.7%	-6.6
c1nc(C23CC4CC(CC(C4)C2)C3)cs1	nt	2.2	nt	nt	nt	nt
O=C(NCc1ccccn1)Nc1ccc(N2CCOCC2)nc1	nt	27.4	nt	nt	nt	nt
C=CCNc1nc(NCCOc2ccccc2Cl)c2sc(-c3ccccc3)cc2n1	-66.5*	-1.0	i	-13.3	nt	-6.9
COc1cc(OC)c(-c2c3cc(O)c(=O)cc-3oc3cc(O)c(O)cc23)cc1OC	-77.0*	30.2	i	-26.0	?	-16.6
O=C(CSc1nc(-c2ccccc2)c(-c2ccccc2)o1)N1CCC1	nt	-1.9	nt	nt	nt	nt
Cc1ccc(-c2nc(CN3CCCCC3)cc(CN3CCCCC3)c2O)cc1	-54.7*	1.5	i	-15.1	-34.4%	-6.2
COc1cccc(/C=C(/C#N)C(=O)c2c(Cl)cccc2Cl)c1OC	nt	7.6	nt	nt	nt	nt
COc1ccc(-c2csc(Nc3cccc(C)n3)n2)cc1C	9.0	-1.6	i	41.5*	-13.4%	4.0
COc1ccc(/C=C/c2ccc3cccc([N+](=O)[O-])c3n2)cc1O	nt	1.5	nt	nt	nt	nt
Cc1coc2c(C)c3oc(=O)c(CCC(=O)NCCCn4ccnc4)c(C)c3cc12	-69.3*	-0.7	i	-48.5	-7.5%	0.7
CC1(Oc2cccc(F)c2)CCN(Cc2ccc3ccccc3c2)C1 (configuration not stated)	-117.2*	-4.0	i	-11.0	nt	0.2
Cc1[nH]c2ccccc2c1C(c1ccc(F)cc1)c1c(C)[nH]c2ccccc12	nt	13.3	nt	nt	nt	nt
Clc1ccc(-c2nc(NCc3ccc4c(c3)OCO4)c3ccccc3n2)cc1	nt	9.5	nt	nt	nt	nt
O=C(CSc1ncnc2c1oc1ccccc12)Nc1cccc(Cl)c1	14.2	-5.8	-108.4%*	7.6	-5.3%	1.5
